The results in this text go back to paper PMC5540273 (PLoS ONE, 2017).

Several values for one entry are separate records, joined by “and”; a condition that tells them apart may be missing. Equal entries are not always repeated. Where two headings read alike, the source gives them in different places.

The subject of one assay is RIPK5. As to conditions: concentration: 1 μM, replicates: in singlicate, n = 1.
In the next assay the test system is ROCK1. As to conditions: concentration: 1 μM, replicates: in singlicate, n = 1.
For a further assay, the system named is ROCK2. As to conditions: concentration: 1 μM, replicates: in singlicate, n = 1.
In the next assay the test system is ROS1. The following applies: concentration: 1 μM, replicates: in singlicate; n = 1.
Assay [1] deals with RPS6KA4(Kin.Dom.1-N-terminal). The following applies: concentration: 1 μM, replicates: in singlicate, n = 1.
Assay [2] deals with RPS6KA4(Kin.Dom.2-C-terminal). As to conditions: concentration: 1 μM, replicates: in singlicate, n = 1.
In assay [3] the test system is RPS6KA5(Kin.Dom.1-N-terminal). The following applies: concentration: 1 μM, replicates: in singlicate, n = 1.
Assay [4] concerns RPS6KA5(Kin.Dom.2-C-terminal). As to conditions: concentration: 1 μM, replicates: in singlicate, n = 1.
For assay [5], the system named is T1, RSK1(Kin.Dom.1-N-terminal).
T1 construct: gene RPS6KA1
The following applies: concentration: 1 μM, replicates: in singlicate; n = 1.

Assay [6] deals with T2, RSK1(Kin.Dom.2-C-terminal).
T2 construct: gene RPS6KA1
The following applies: concentration: 1 μM, replicates: in singlicate, n = 1.

Assay [7] concerns T3, RSK2(Kin.Dom.1-N-terminal).
T3 construct: gene RPS6KA3
The following applies: concentration: 1 μM, replicates: in singlicate, n = 1.

The test system of assay [8] is T4, RSK2(Kin.Dom.2-C-terminal).
T4 construct: gene RPS6KA3
The following applies: concentration: 1 μM, replicates: in singlicate, n = 1.

The subject of assay [9] is T5, RSK3(Kin.Dom.1-N-terminal).
T5 construct: gene RPS6KA2
The following applies: concentration: 1 μM, replicates: in singlicate, n = 1.

Assay [10] relates to T6, RSK3(Kin.Dom.2-C-terminal).
T6 construct: gene RPS6KA2
As to conditions: concentration: 1 μM, replicates: in singlicate, n = 1.

Assay [11] concerns T7, RSK4(Kin.Dom.1-N-terminal).
T7 construct: gene RPS6KA6
The following applies: concentration: 1 μM, replicates: in singlicate, n = 1.

For assay [12], the system named is T8, RSK4(Kin.Dom.2-C-terminal).
T8 construct: gene RPS6KA6
The following applies: concentration: 1 μM, replicates: in singlicate, n = 1.

Another assay has as its system S6K1. As to conditions: concentration: 1 μM, replicates: in singlicate, n = 1.
In the next assay the test system is SBK1. The following applies: concentration: 1 μM, replicates: in singlicate, n = 1.
Another assay concerns SGK2. The following applies: concentration: 1 μM, replicates: in singlicate; n = 1.
For another assay, the system named is SGK3. The following applies: concentration: 1 μM, replicates: in singlicate, n = 1.
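Also: KINOMEscan kinase panel screen.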

As to `Nc1nc(-c2ccc3c(N)n[nH]c3c2)cc(N2CCCC2)n1` [GSK2227430], the “%Inh” value with RIPK5 stood at 0%; in the assay with ROCK1, 2%; in the assay on ROCK2, 0%; in the assay on ROS1, 0%; in assay [1] it was 0%; in assay [2] it was 0%. Moreover, the “%Inh” value is 10% in assay [3]; 0% in [4]; 9% in assay [5]; 0% in [6]; 0% in [7]; 0% in assay [8]. Moreover, the “%Inh” value worked out at 20% in assay [9]; 17% in assay [10]; 0% in assay [11]; 0% in assay [12]; 0% with S6K1; 8% with SBK1. Further, the “%Inh” value in the assay on SGK2 is listed as 0%; with SGK3, 8%.

`Cl.Cl.Cl.Fc1ccc(-c2ncn(C3CCNCC3)c2-c2ccnc(Nc3ccccc3)n2)cc1` [SB-238039]: the “%Inh” value with RIPK5 (1 µM) was 82% and 61%; in the assay on ROCK1 (1 µM) it was 27% and 0%; in the assay with ROCK2 (1 µM) it was 32% and 9%; in the assay with ROS1, 0%; in assay [1] (1 µM), 16% and 4%; in [2] (1 µM), 0% and 4%. For the same compound, the “%Inh” value was 36% and 11% in assay [3] (1 µM); 23% and 0% in [4] (1 µM); 0% in [5]; 64% and 35% in assay [6] (1 µM); 41% and 35% in assay [7] (1 µM); 16% and 0% in [8] (1 µM). Also, the “%Inh” value was 0% and 15% in assay [9] (1 µM); 18% and 32% in assay [10] (1 µM); 19% and 0% in [11] (1 µM); 88% and 80% in assay [12] (1 µM); 5% and 0% in the assay with S6K1 (1 µM); 36% and 0% in the assay on SBK1 (1 µM). Moreover, the “%Inh” value in the assay on SGK2 was 2%; with SGK3 (1 µM) it was 8% and 12%.

In the case of `CN1c2ccc(NCc3ccc(F)cc3)cc2-c2c(cnn2C)S1(=O)=O`, the “%Inh” value (in the assay with RIPK5; in the assay with ROCK1; in the assay on ROCK2; in the assay on ROS1; in [1]; in [2]) was 0% in each case. In addition, the “%Inh” value came out at 0% in assay [3]; 0% in assay [4]; 0% in assay [5]; 20% in assay [6]; 23% in [7]; 31% in assay [8]. For the same compound, the “%Inh” value in assay [9] amounted to 10%; in assay [10] it was 22%; in assay [11] it was 0%; in assay [12] it was 98.7%; in the assay on S6K1 it was 10%; in the assay on SBK1 it was 0%. For the same compound, the “%Inh” value is 18% in the assay on SGK2 and 4% in the assay with SGK3.

Take `Cc1c(Cn2c(C)nn3c(=O)cc(N4CCOC(C)C4)nc23)cccc1C(F)(F)F` (centres unmarked) [GSK2344444]: the “%Inh” value in the assay on RIPK5 was found to be 0%; in the assay with ROCK1, 0%; with ROCK2, 10%; in the assay on ROS1, 14%; in assay [1], 21%; in assay [2], 0%. The “%Inh” value in assay [3] was found to be 0%; in [4], 0%; in assay [5] it was 0%; in assay [6], 6%; in [7], 10%; in assay [8], 0%. Moreover, the “%Inh” value in [9] was found to be 3%; in assay [10] it was 0%; in assay [11], 1%; in assay [12], 17%; in the assay with S6K1 it was 9%; in the assay on SBK1 it was 33%. In addition, the “%Inh” value in the assay with SGK2 and with SGK3 was 0% in each case.

`O=c1cc(N2CCOCC2)nc2n(Cc3cccc(C(F)(F)F)c3)ccn12` [GSK2297543]: the “%Inh” value with RIPK5 is recorded as 0%; in the assay with ROCK1, 0%; in the assay with ROCK2, 17%; in the assay with ROS1, 32%; in assay [1], 13%; in assay [2], 0%. Also, the “%Inh” value in [3] is 4%; in assay [4], 6%; in assay [5] it was 0%; in assay [6], 15%; in [7], 16%; in assay [8] it was 6%. The “%Inh” value in assay [9] is 0%; in [10], 6%; in assay [11] it was 0%; in assay [12], 13%; with S6K1, 0%; with SBK1, 37%. The figures for the “%Inh” value in the assay with SGK2 and in the assay on SGK3 were 0% and 5%, respectively.

Take `O=C(Nc1n[nH]c2cc(-c3cccc(F)c3)ccc12)C1CC1` [SB-735464]: the “%Inh” value is given as 23% with RIPK5; 18% in the assay on ROCK1; 4% in the assay with ROCK2; 16% in the assay on ROS1; 0% in [1]; 9% in [2]. Besides, the “%Inh” value in assay [3] was determined as 0%; in assay [4], 24%; in assay [5] it was 1%; in assay [6] it was 26%; in assay [7] it was 0%; in [8], 15%. For the same compound, the “%Inh” value in assay [9] is given as 2%; in assay [10], 0%; in [11] it was 9%; in assay [12], 17%; in the assay on S6K1 it was 49%; in the assay with SBK1 it was 21%. The “%Inh” value with SGK2 worked out at 0%; in the assay with SGK3, 13%.

Turning to `[2H]C([2H])(c1cccc(C(F)(F)F)c1C)n1ccn2c(=O)nc(N3CCOCC3)cc12` [GSK2336394], the “%Inh” value with RIPK5 stood at 0%; in the assay with ROCK1, 8%; in the assay with ROCK2, 0%; in the assay on ROS1, 22%; in assay [1], 17%; in assay [2] it was 0%. Further, the “%Inh” value amounted to 2% in assay [3]; 0% in [4]; 5% in [5]; 0% in assay [6]; 0% in assay [7]; 18% in [8]. Besides, the “%Inh” value in assay [9] is on record as 9%; in [10], 0%; in [11], 0%; in assay [12], 21%; in the assay with S6K1, 12%; in the assay on SBK1 it was 24%. The “%Inh” value is on record as 1% in the assay with SGK2 and 0% in the assay on SGK3.

Turning to `CCc1ccnc(/C=C/c2n[nH]c3cc(Sc4ccccc4C(=O)NC)ccc23)c1`, the “%Inh” value is listed as 0% in the assay with RIPK5; 0% in the assay with ROCK1; 0% with ROCK2; 19% with ROS1; 0% in assay [1]; 0% in assay [2]. The “%Inh” value in assay [3] came out at 0%; in assay [4] it was 0%; in assay [5], 0%; in assay [6], 3%; in [7], 8%; in [8] it was 0%. Besides, the “%Inh” value was 13% in assay [9]; 6% in assay [10]; 18% in assay [11]; 12% in assay [12]; 6% with S6K1; 16% in the assay with SBK1. Further, the figures for the “%Inh” value in the assay with SGK2 and in the assay with SGK3 were 0% and 24%, respectively.

As for `COc1ccc(Nc2ncc(C#N)c(Nc3ccccc3C(N)=O)n2)cc1N1CCN(C)CC1.Cl` [GSK1558669], the “%Inh” value was found to be 98.7% in the assay with RIPK5; 87% in the assay with ROCK1; 91.2% with ROCK2; 97% in the assay with ROS1; 100% in [1]; 97% in assay [2]. The “%Inh” value in assay [3] was determined as 98%; in assay [4], 44%; in assay [5] it was 99.7%; in [6], 47%; in assay [7], 100%; in [8], 7%. Further, the “%Inh” value in assay [9] worked out at 99.7%; in [10], 11%; in assay [11], 100%; in [12], 50%; in the assay on S6K1 it was 99.9%; with SBK1, 93.9%. Also, the “%Inh” value in the assay on SGK2 was 58%; with SGK3 it was 95.3%.

In the case of `Cc1c2ccc(N(C)c3ccnc(Nc4cccc(S(N)(=O)=O)c4)n3)cc2nn1Cc1ccccc1.Cl.Cl` [GW787226], the “%Inh” value with RIPK5 is on record as 28%; in the assay on ROCK1, 48%; in the assay on ROCK2 it was 0%; in the assay with ROS1, 62%; in assay [1], 18%; in assay [2], 0%. In addition, the “%Inh” value in [3] is 0%; in [4], 0%; in [5], 0%; in assay [6] it was 19%; in assay [7] it was 18%; in assay [8], 0%. The “%Inh” value in [9] came out at 0%; in [10] it was 0%; in assay [11], 6%; in [12], 0%; in the assay with S6K1, 65%; in the assay with SBK1, 0%. In addition, the “%Inh” value in the assay on SGK2 and in the assay with SGK3 was 0% throughout.
